High-throughput results deposited in PubChem by Sanford-Burnham Center for Chemical Genomics.
CYP2C9 act: increases human cytochrome P450 2C9 activity | actives 1.4% (n = 96,000) | AID 1024 | P11712 | recombinant CYP2C9, luciferin-H conversion, luminescence; active compounds read high; factor 1 = untreated enzyme, 0 = blocked | activation factor at 5 µM;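 active = activation factor of 2 or more for CYP2C9 at a 5 µM dose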;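 note: 0 = sulfaphenazole-blocked wells and 1 = vehicle-only wells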
CYP2C9 inh: human CYP2C9 inhibition. P11712. CYP2C9 Supersomes, luciferin-H conversion, luminescence. inhibition, % at 5 µM. actives 20% (n = 96,000). AID 777;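 active = blocking of liver enzyme CYP2C9 beyond about 50% at 5 µM, limit read from the data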
CYP2C19 activ: increases human CYP2C19 enzyme activity. recombinant CYP2C19, luciferin-H EGE luminescence; active compounds read high; 0 = fully inhibited enzyme, 1 = untreated enzyme. P33261. 96,000 tested, under 10 active. activation factor at 5 µM;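 active = activation factor of at least 2 at 5 µM in the primary screen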;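 note: 0 = wells with 2.5 mM tranylcypromine and 1 = vehicle-only wells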
CYP2C19 inhib: blocks human cytochrome P450 2C19; P33261; actives 21% (n = 96,000); CYP2C19 Supersomes, luciferin-H EGE luminescence, 30 min; AID 778; inhibition, % at 5 µM;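 active = CYP2C19 inhibition above a set limit at 5 µM in the primary screen, cut at about 50% in these data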;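 note: plate controls were negative control wells for no effect and 2.5 mM tranylcypromine positive control for full effect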
PLAP act: activates human placental alkaline phosphatase. P05187. purified PLAP enzyme, luminescent substrate read-out; active compounds read high. activation fold at 20 µM. actives 1.2% (n = 96,000). AID 696; in the data active = activation fold above about 2
Target sequence (P05187 whole entry, looked up): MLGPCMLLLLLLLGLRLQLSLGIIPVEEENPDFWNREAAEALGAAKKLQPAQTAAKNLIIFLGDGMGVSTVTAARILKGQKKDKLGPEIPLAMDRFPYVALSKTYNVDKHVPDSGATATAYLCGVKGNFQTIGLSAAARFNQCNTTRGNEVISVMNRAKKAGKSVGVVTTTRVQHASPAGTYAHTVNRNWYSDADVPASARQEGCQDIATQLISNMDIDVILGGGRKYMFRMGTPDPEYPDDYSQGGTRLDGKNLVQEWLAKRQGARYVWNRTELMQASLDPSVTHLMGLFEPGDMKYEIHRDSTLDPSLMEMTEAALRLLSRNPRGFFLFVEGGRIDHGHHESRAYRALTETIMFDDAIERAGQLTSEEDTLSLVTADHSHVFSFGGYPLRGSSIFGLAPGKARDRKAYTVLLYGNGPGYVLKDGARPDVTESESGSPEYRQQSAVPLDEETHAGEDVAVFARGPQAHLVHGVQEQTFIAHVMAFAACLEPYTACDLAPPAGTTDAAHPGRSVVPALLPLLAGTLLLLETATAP
The depositor's hits bear a star. This is a sample that favours compounds with a hit; in the whole collection about 31% have one here.

SMILES	CYP2C9 act	CYP2C9 inh	CYP2C19 activ	CYP2C19 inhib	PLAP act
CC(C)(C)c1ccc(C(=O)Nc2ccc(CC(=O)O)cc2)o1	1.1	-8	1	-3	1.1
Cc1ccc2c(c1)N(CC(=O)NC1CCC(C)CC1)C(=O)CO2 (stereo unspecified)	1.1	-6	0.4	62*	0.9
O=C1Cc2cccc3cccc1c23	1.1	-9	1	2	1
COc1ccc(S(=O)(=O)N(Cc2cc3cc(C)ccc3[nH]c2=O)CC2CCCO2)cc1 (stereo unspecified)	0.4	60*	0.7	25	0.9
CC(=O)N1N=C(c2cccc([N+](=O)[O-])c2)OC1c1ccc(Cl)cc1Cl (stereo unspecified)	0.2	78*	0.3	73*	1
COc1ccccc1N1CCN(C(=O)c2sc3nc(-c4ccc(F)cc4)cn3c2C)CC1	0.5	50*	0.8	15	1.4
COc1ccc(OC(=O)c2cn(C)nc2C(F)(F)F)cc1	1	4	0.4	61*	1.2
COC(=O)CCc1nc2ccccc2[nH]c1=O	1.1	-6	0.8	22	0.9
Cc1cc(-c2cccs2)c2c(n1)sc1c(=O)[nH]c(=O)[nH]c12	1	0	1.2	-22	1
Cc1sc(NC(=O)c2ccco2)c(C(c2cccnc2)N2CCC(C)CC2)c1C (stereo unspecified)	0.2	76*	0.1	88*	1.7
O=C(Cc1ccc(-n2cccc2)cc1)NCc1cccs1	0.7	31	1	5	0.9
N#Cc1c(NC(=O)CSc2ncn[nH]2)sc2c1CCCCC2	0.3	71*	0.8	15	1.1
Cc1ccc(C)c(NC(=O)CNS(=O)(=O)c2ccccc2)c1	2.1*	-105	0.2	79*	1
CN(C(=O)/C(N=Nc1cccc(C(F)(F)F)c1)=C(\O)C(F)(F)F)c1ccccc1	0.2	80*	0.2	82*	1.2
COc1ccc(C(=O)Cn2nnc(-c3ccccc3NC(=O)C(F)(F)F)n2)cc1	1.2	-16	1	2	0.8
O=C(Cc1ccc(-n2c(=O)[nH]c3ccccc3c2=O)cc1)N1CCN(c2ccccc2)CC1	0.9	8	1	3	1.2
Cc1ccc(S(=O)(=O)C2(C(=O)N3CCCCC3C)CC2)cc1 (stereo unspecified)	0.9	7	0.3	72*	1.2
O=C(c1cc2nc(-c3ccccc3)cc(-c3ccccc3)n2n1)N1CCN(C(=O)c2ccco2)CC1	0.6	42	0.6	38	1.1
CCOCCOC(=O)C1=C(C)N(C)C(=O)NC1c1cc(Cl)c(O)c(OC)c1 (stereo unspecified)	0.6	40	0.8	23	1
CC12CN3CC(C)(CN(C1)C3c1ccc(Br)cc1)C2=O (stereo unspecified)	1	4	0.7	32	1
COC(=O)Nc1ccc2c(c1)N(C(=O)CCN1CCN3CCCC3C1)c1ccccc1S2 (stereo unspecified)	0.9	10	1	-3	1.2
Cc1nnc(SCC(=O)N2CCc3ccccc32)s1	0.9	7	0.5	48	1
CCn1c(CNC(=O)c2ccc3c(c2)OCO3)nnc1SCC(=O)Nc1cc(C)ccc1OC	0.9	14	0.8	19	1.5
Oc1ccc(Br)cc1-c1nc2cnccn2c1NC1CCCCC1	0.1	91*	0.2	77*	1.6
CCN(CC(=O)Nc1ccc(S(N)(=O)=O)cc1)S(=O)(=O)c1cc(C)ccc1OC	0	97*	1.1	-5	1.1
SMILES	CYP2C9 act	CYP2C9 inh	CYP2C19 activ	CYP2C19 inhib	PLAP act
CC(NC(=O)Cc1ccc(-c2ccccc2)cc1)c1ccccc1 (stereo unspecified)	0.7	34	0.8	22	0.8
Cc1ccc2occ(/C=N/O)c(=O)c2c1	1	3	1	-1	0.7
COC(=O)COc1ccc(S(=O)(=O)NCCC2=CCCCC2)cc1C	0.9	8	0	99*	0.9
COc1ccc(N2CCN(CC(O)c3c[nH]c4ccc(OC)cc34)CC2C)cc1 (stereo unspecified)	0.7	28	0.8	22	1.2
COc1ccc(NS(=O)(=O)c2ccc3oc(Nc4ccc5c(c4)OCCO5)nc3c2)cc1	0	96*	0.5	51*	1.1
Cc1ccccc1OCc1nc(-c2ccc(-n3cccc3)cc2)no1	1	4	1.1	-7	0.8
CCN(CC(=O)Nc1ccccc1C(=O)OC)S(=O)(=O)c1ccccc1	0.8	24	0.2	80*	1.1
O=C(C1CCCN(S(=O)(=O)c2ccc(F)cc2)C1)N(Cc1cccs1)C1CC1 (stereo unspecified)	0.3	73*	0.1	95*	1.5
S=C(Nc1cccc2ccccc12)NN1CCOCC1	0.2	81*	0.2	75*	0.9
Cc1ccc(CN2C(=O)CCSc3ccc(Cl)cc32)cc1	0.8	17	0.6	36	1.1
